# Screens deposited in PubChem BioAssay by National Center for Advancing Translational Sciences (NCATS).
# Only some compounds are listed: those with a hit (about 10% of all), similar ones and a draw of the others.
# PNC assembly inh: High Content Assay for Compounds that inhibit the Assembly of the Perinucleolar Compartment | PC3M PTB-GFP, PNC prevalence imaging, 16 h; active compounds read low | activity change (PNC), negative = inhibition, % at 10 µM | 140,000 compounds, 3.1% hits | AID 2417, 2010;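 active = readout at or below -70, meaning at least 70% loss of cells showing the perinucleolar compartment, a nuclear body marking cancer cells; inconclusive = readout between -30 and a set limit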;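 also: plate controls were DMSO wells for no effect and camptothecin positive control wells for full effect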
#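 Read-out is percentage of cells bearing a perinucleolar compartment, from automated 20x imaging of fixed, Hoechst-stained PC3M PTB-GFP cells. Cells were seeded 4 h, then exposed 16 h to compound (23 nl of library stock) in duplicate plates.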
# 12-hLO inh: qHTS Assay for Inhibitors of 12-hLO (12-human lipoxygenase) | Potency, µM (highest dose often 57.1 µM), for inactives: at the top dose activity change, negative = inhibition, most hits filed as inhibitors | 150,000 compounds, 0.12% hits | purified 12-hLO, xylenol orange hydroperoxide absorbance | Polyunsaturated fatty acid lipoxygenase ALOX12 (Homo sapiens), P18054; active = well fitted inhibition curve with a large enough effect; inconclusive = small, poorly fitted or top-dose-only effect; also: potency is read from the fitted curve at half-maximal effect; nearly all actives have a fitted effect of over 55% in size
#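 Xylenol orange chromogenic assay: hydroperoxide from 12hLO oxidises Fe(II), giving red-shifted Fe(III)-XO absorbance. Conditions: 150 nM enzyme, 40 uM arachidonic acid, 25 mM Hepes pH 7.0, 0.01% Triton X-100, 30 min, room temperature.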
# Lamin A splicing: qHTS Assay for Modulators of Lamin A Splicing; 200,000 compounds, 0.01% hits; HeLa LMNA splicing GFP/RFP minigene ratio, 48 h; AID 1487, 2009; Potency, µM (top dose mostly 46.1 µM), for the others: at the highest dose ratio change, negative = inhibition, hits mostly inhibitors; active = well fitted inhibition curve with a large enough effect in the signal ratio, with a control signal flat, not every such curve was filed as active; inconclusive = small, poorly fitted or top-dose-only effect, or effect the other way, or a change in a side signal; the % refers to the signal ratio; also: potency is read from the fitted curve at half-maximal effect
#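 S3 HeLa cells stably expressing lamin A-EGFP splicing minigene plus DsRed2, 600 cells/well, 48 h compound exposure at 37C. Laser-scanning cytometry; analysed as GFP (500-530 nm)/RFP (575-640 nm) total intensity ratio; 0.5% DMSO vehicle.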
# HPGD inh: qHTS Assay for Inhibitors of HPGD (15-Hydroxyprostaglandin Dehydrogenase). 150,000 compounds, 4.3% hits. Potency, µM, for the others: at the highest dose activity change, negative = inhibition, usual class: inhibitors. AID 894, 2007. purified HPGD, NADH fluorescence kinetic, PGE2 substrate; also: potency is read from the fitted curve at half-maximal effect
#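 20 nM HPGD preincubated 15 min at room temperature with compound in 50 mM Tris-HCl pH 8, 0.01% Tween 20. Started with 1 mM NAD+ and 30 uM prostaglandin E2; NADH fluorescence (360/450 nm) read 5 times over 30-s intervals, last minus first.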
# ALDH1A1 inh: qHTS Assay for Inhibitors of Aldehyde Dehydrogenase 1 (ALDH1A1). Purified ALDH1A1, NADH fluorescence, propionaldehyde substrate. Potency, µM (top dose mostly 75.3 µM), for inactives: at the top dose activity, negative = inhibition, most hits filed as inhibitors. 220,000 compounds, 7.3% hits;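 also: potency is read from the fitted curve at half-maximal effect; plate controls were no enzyme wells and a reference inhibitor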
# Target sequence (P00352 whole entry, looked up): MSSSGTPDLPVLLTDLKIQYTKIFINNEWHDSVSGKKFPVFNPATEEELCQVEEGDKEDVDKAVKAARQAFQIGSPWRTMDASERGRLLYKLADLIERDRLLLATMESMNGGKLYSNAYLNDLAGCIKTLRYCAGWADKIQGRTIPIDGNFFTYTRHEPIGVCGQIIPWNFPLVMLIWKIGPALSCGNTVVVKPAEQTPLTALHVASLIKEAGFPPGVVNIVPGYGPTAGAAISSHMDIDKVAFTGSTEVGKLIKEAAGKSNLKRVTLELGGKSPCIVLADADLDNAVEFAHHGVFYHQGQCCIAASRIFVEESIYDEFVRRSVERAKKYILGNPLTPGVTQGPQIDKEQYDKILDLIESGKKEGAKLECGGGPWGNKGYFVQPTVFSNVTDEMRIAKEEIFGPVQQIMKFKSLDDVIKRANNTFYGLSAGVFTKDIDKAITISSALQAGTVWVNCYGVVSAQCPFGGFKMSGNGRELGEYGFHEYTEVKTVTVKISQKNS
# * hit, by the source's call; ? = inconclusive; . = no result shown; [ ] = dose if it differs, or a comment. Unless noted, calls follow the shape of the dose curve; as a rule, active = well fitted inhibition curve with a large enough effect (not every such curve was filed as active); inconclusive = small, poorly fitted or top-dose-only effect, or another doubt; inactive = no such curve, though single readings can be large or run the other way. Unless noted, % is scaled to controls: 0 for no effect and ±100 for the full control effect.
SMILES,PNC assembly inh,12-hLO inh,Lamin A splicing,HPGD inh,ALDH1A1 inh
CC(C)c1ccc(/C=C/C(=O)N2CCCCCC2)cc1,?,-7%,8%,14µM*,?
CC(C)(C)N1C(=O)c2ccc(C(=O)Nc3nccs3)cc2C1=O,33,-3%,14%,-3%,?
COc1ccc(Cl)cc1NC(=O)CN1C(=O)COc2ccc(S(=O)(=O)NC3CCCC3)cc21,.,.,1%[46 µM],.,.
COc1ccccc1NS(=O)(=O)c1cc(NC(=O)Nc2cccc(C)c2)ccc1N1CCCCC1,-4,0%,?,?,?
CC(OC(=O)c1nsc(Cl)c1Cl)C(=O)NCc1ccco1 (configuration not stated),-8,0%,3%,-20%,2%
CN1CC(O)C2=CC(=O)C(=O)C=C21 (configuration not stated),.,.,.,.,-13%
O=C(c1ccc2c3c(cccc13)CC2)N1CCOCC1,-21,-17%,-2%,11µM*,14µM*
CC(C)(C)C(=O)NC(=O)Nc1ccccc1C(F)(F)F,.,.,.,.,6%
Cc1oc2ncn(C)c(=O)c2c1C(=O)NCc1ccccc1,.,.,6%[46 µM],.,.
COc1ccc(C(=O)NCC(c2cccnc2)N2CCc3ccccc32)cc1OC (configuration not stated),.,.,22%[46 µM],.,.
COc1ccc(C(=O)c2c[nH]c(C(=O)NCC3CCCO3)c2)cc1 (configuration not stated),19,-10%,3%,2µM*,?
CCN=c1sc(C(=O)NCCc2ccccc2)cc(=O)n1CC,22,-15%,?,-12%,6.3µM*
CCC(=O)Nc1ccc(SC#N)cc1C,-8,2%,15%,-16%,2.5µM*
O=C(NC1CC1)c1ccc(CSCc2cccc(F)c2)o1,-106*,-2%,-18%,-12%,?
Cc1ccccc1-c1nn2c(=O)cc(CN3CCN(S(=O)(=O)c4ccc(Cl)cc4)CC3)nc2s1,.,.,3%[46 µM],.,.
COC(CNC(=O)c1ccc2c(c1)nc(C)n2-c1cccc(F)c1)OC,19,-1%,12%,11µM*,-1%
CCOC(=O)c1cnc(SC)nc1Sc1cc(Cl)ccc1Cl,27,-4%,5%,7.1µM*,?
Cc1cc(=O)[nH]c(SCCOc2ccc(OC(C)C)cc2)n1,36,-2%,?,18µM*,?
Nc1ccc(O)cc1C(=O)OCC(=O)C12CC3CC(CC(C3)C1)C2,?,?,-5%,?,?
Cc1ccc(CNC(=O)CCCc2ccccc2)cc1,.,.,-23%[46 µM],.,4%
CC(NC(=O)c1cc(F)c(F)cc1Cl)c1ccncc1 (configuration not stated),.,.,.,.,1%
O=C(Oc1cccccc1=O)c1ccccc1,.,.,?,.,-2%
CC(=O)c1cc(C#N)c(SCc2ccccc2)nc1C,?,-4%,15%,-20%,18µM*
O=C(CCCCCn1c(=S)[nH]c2ccccc2c1=O)N1CCOCC1,11,-7%,-4%,14µM*,4%
CO/N=C1\CN(c2nc3c(cc2F)c(=O)c(C(=O)O)cn3C2CC2)CC1CN (configuration not stated),.,4%,?,-25%,-8%
SMILES,PNC assembly inh,12-hLO inh,Lamin A splicing,HPGD inh,ALDH1A1 inh
COc1ccc(S(=O)(=O)CCC(=O)Nc2cc(C)ccc2OC)cc1,.,.,.,.,25µM*
COc1cc(-c2noc(CSc3nc(-c4ccccc4)cc(=O)[nH]3)n2)cc(OC)c1OC,.,.,-17%[46 µM],.,.
CCCc1nn2c(=O)cc(COC(=O)c3ccc(NC(=O)c4cccs4)cc3)nc2s1,.,.,16%[46 µM],.,.
Cc1oc2ncn(CC(C)C)c(=O)c2c1C(=O)NCc1cccc(Cl)c1,.,.,2%[46 µM],.,.
O=Cc1ccc(N2CCCC2)o1,.,.,?,.,-11%
CCOC(=O)CNC(=S)n1cnc(N)n1,.,.,?,.,32µM*
COC(=O)C1CC1C(NC(=O)[C@H]1CCCCN1)c1ccccc1 (some centres not stated),.,2%,.,0%,-10%
CCOC(=O)N1CCC(N2Cc3cccc(C(=O)NCc4ccc5c(c4)OCO5)c3C2=O)CC1,.,.,.,.,1%
COc1cc2c3c(c1)C(C)CC(C)(C)N3C(=O)C2=O (configuration not stated),.,.,?,.,0.14µM*
CN(C)c1nc(SCCOC(=O)COc2ccc(Cl)cc2Cl)nc(N(C)C)n1,29,-9%,-1%,16µM*,5%
CCOC(=O)c1[nH]c(C)c(C(=O)NC2CCCC2)c1C,9,6%,-2%,18µM*,2%
Cn1c(=O)n(C)c2cc(CNCc3ccccc3Cl)ccc21,.,.,17%[46 µM],.,.
COC(=O)NCC(c1cccnc1)N1CCN(c2ccccc2OC)CC1 (configuration not stated),16,-1%,9%,-7%,1%
Cc1onc(-c2ccccc2Cl)c1C(=O)Nc1ccc(-c2nnc3n2CCCCC3)cc1,?,-4%,8%,16µM*,-6%
Cc1ccc(S(=O)(=O)NN2C(=O)/C(=C/c3ccccn3)SC2=S)cc1,-15,-1%,-9%,-24%,?
Cc1[nH]c2ccccc2c1C(=O)COC(=O)c1c(-c2c(F)cccc2Cl)noc1C,?,0%,-20%,-8%,6%
COC(=O)[C@@H](NC(=O)N1CCc2nc(COc3ccccc3)c3c(c2C1)CO[C@@H](C)C3)C(C)C,.,0%[11.4 µM],10%[9.22 µM],-6%,5%[13.5 µM]
Cc1ccc(NC(=O)COC(=O)C(NS(=O)(=O)c2ccc(Cl)cc2)C(C)O)c(Br)c1 (configuration not stated),?,-8%,15%,1%,3.5µM*
CC1(C)CC(=O)C(c2c[nH]c3ccccc23)C(=O)C1,.,.,.,.,20µM*
COc1cc(/C=C2\S/C(=N/S(=O)(=O)c3ccccc3)NC2=O)c([N+](=O)[O-])cc1OC,6,-14%,-9%,7.1µM*,-4%
CCN1C(=O)C(O)(C2COC(C)(C)CC2=O)c2cc(Br)ccc21 (configuration not stated),?,8%,?,-13%,8.9µM*
Cc1nc2ccccc2c(=O)n1CC(=O)N1CCOCC1,-85*,2%,-12%,-3%,2%
